The source made the active and inactive calls. Unless noted, how the calls were made is not given here.
Experiments:
[1] = tested on: XIP peptide (Xip251-270) binding; assay: small-molecule binders of XIP peptide, primary screen, biochemical, small-molecule microarray, fluorescence 635/667 nm, 0.1 µg/mL protein (AID 1182); conditions: fluorescent protein binding, 635 nm, higher = more signal, called active from +8 up or from −8 down
XIP peptide (Xip251-270) = assay: small-molecule binders of XIP peptide, primary screen, biochemical, small-molecule microarray, fluorescence 635/667 nm, 0.5 µg/mL protein (AID 1183); conditions: small-molecule microarray binding, fluorescence 635 nm; higher = more signal
[2] = Plasmodium falciparum growth inhibition, primary screen, strain 3D7, DAPI fluorescence, 100 nL (AID 1184);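 further: parasites grown inside human red blood cells in medium with human serum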; conditions: P. falciparum 3D7 growth, 3 d, higher = more signal
[3] = target: Homeobox protein Hox-A13 (Mus musculus) (UniProt Q62424); assay: inhibitors of HoxA13-DNA binding, primary screen, biochemical, fluorescence polarization, labeled oligonucleotide (AID 1185); conditions: 15 min, higher = more signal, called active from +8 up or from −8 down
Chain of Homeobox protein Hox-A13 (Mus musculus) (Q62424 whole entry, looked up): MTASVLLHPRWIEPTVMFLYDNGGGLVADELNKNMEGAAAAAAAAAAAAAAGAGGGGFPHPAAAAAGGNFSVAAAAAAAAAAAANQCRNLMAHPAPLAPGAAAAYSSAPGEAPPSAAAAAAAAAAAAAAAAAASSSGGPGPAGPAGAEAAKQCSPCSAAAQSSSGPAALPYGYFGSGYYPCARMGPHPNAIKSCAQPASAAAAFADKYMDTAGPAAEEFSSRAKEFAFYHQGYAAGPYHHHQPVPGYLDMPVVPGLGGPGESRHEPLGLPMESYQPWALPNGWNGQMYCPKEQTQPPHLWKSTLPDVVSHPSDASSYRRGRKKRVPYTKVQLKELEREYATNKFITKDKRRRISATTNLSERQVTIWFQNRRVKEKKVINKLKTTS

[4] = inhibitors of hydroxyurea-induced Chk1 phosphorylation, primary screen, imaging, HeLa, phospho-Chk1 antibody, percent positive cells (AID 1186); conditions: hydroxyurea-induced phospho-Chk1 immunofluorescence imaging, higher = more signal
[5] = inhibitors of hydroxyurea-induced Chk1 phosphorylation, primary screen, imaging, HeLa, phospho-Chk1 nuclear intensity (AID 1187); conditions: hydroxyurea-induced phospho-Chk1 immunofluorescence imaging, higher = more signal

| SMILES | composite z-score [1] | composite z-score (XIP peptide (Xip251-270)) | z-score [2] | z-score [3] | z-score [4] | z-score [5] |
| --- | --- | --- | --- | --- | --- | --- |
| C=CC[C@]1(C(=O)N2CCCCC2)N=C(c2ccc(OCCCO)cc2)O[C@H]1c1ccccc1 | 0.754 (inactive) | 0.807 | -2.03 | -5.69 (inactive) | -0.0473 (inactive) | 0.452 (inactive) |
| CC(C)C[C@@H]1NC(=O)[C@@H]2C[C@H](C(=O)NCCCCCN)[C@H](c3cccc(OCCO)c3)N2C1=O | 0.0825 (inactive) | 0.758 | -0.0757 | -3.34 (inactive) | -0.356 (inactive) | -0.49 (inactive) |
| COC(=O)[C@@]1(Cc2ccc(F)cc2)[C@H]2c3cc(C(=O)N(C)C)n(Cc4ccc(S(C)(=O)=O)cc4)c3C[C@H]2CN1C(=O)c1ccccc1 | 1.46 (inactive) | 0.788 | -0.589 | -4.58 (inactive) | 0.144 (inactive) | 0.0541 (inactive) |
| CCCC[C@@H]1C[C@H]1[C@@H](NC(=O)c1ccco1)c1ccc(Cl)cc1 | 0.593 (inactive) | -0.111 | -0.727 | -3.18 (inactive) | -0.522 (inactive) | -0.995 (inactive) |
| CC(=O)n1cc(C(O)C2C=CC3C(=O)N(C)C(=O)C3N2Nc2ccccc2)c2ccccc21 (configuration not stated) | 0.144 (inactive) | 0.383 | 0.413 | -3.76 (inactive) | -0.47 (inactive) | -0.987 (inactive) |
| COc1ccc(COC2OC[C@]3(C)[C@H]4C5=C(CN3C(=O)OC(C)(C)C)[C@H](C)C(CO)C(CO)C5CC[C@@H]24)cc1 (some centres not stated) | -0.188 (inactive) | 0.505 | -1.04 | -4.75 (inactive) | 0.721 (inactive) | 0.353 (inactive) |
| CN1C(=O)C2C=CC(C(O)c3cc(C(F)(F)F)cc(C(F)(F)F)c3)N(N3CCCCC3)C2C1=O (configuration not stated) | 0.11 (inactive) | 0.289 | -0.0782 | -4.54 (inactive) | -1.22 (inactive) | -1.63 (inactive) |
| COc1ccc([Si](C)(C)[C@H]2[C@H](CCO)O[C@@]3(C(=O)N(Cc4ccc(N5C(=O)COc6ccccc65)cc4)c4ccccc43)[C@@H]2C)cc1 | 0.0409 (inactive) | 0.254 | -1.95 | -0.911 (inactive) | -0.661 (inactive) | -1.02 (inactive) |
| CC(C)(C)OC(=O)CC[C@@]1(C(=O)NCC(O)CO)N=C(c2ccc(OCCCO)cc2)O[C@@H]1c1ccccc1N=[N+]=[N-] (some centres not stated) | 1.01 (inactive) | 0.795 | -1.86 | -4.43 (inactive) | -0.436 (inactive) | -0.65 (inactive) |
| C#CCN(Cc1ccccc1Br)C(/C=C/c1ccccc1)CO (configuration not stated) | 1.09 (inactive) | -0.318 | -1.02 | -6.39 (inactive) | -0.348 (inactive) | -0.323 (inactive) |
| CCCC#C[Si](O[C@H](CC)c1cn([C@H](CO)Cc2ccccc2)nn1)(C(C)C)C(C)C | 0.149 (inactive) | 0.405 | 0.129 | -0.713 (inactive) | 0.112 (inactive) | -0.311 (inactive) |
| CCCN1C(=O)[C@]2(CCS(=O)(=O)c3ccccc3)N=C(c3ccc(OCCCO)cc3)O[C@@H]2c2ccccc21 | -0.0893 (inactive) | 0.11 | -2.6 | -5.36 (inactive) | -0.701 (inactive) | -0.918 (inactive) |
| COc1ccc([Si](C)(C)[C@H]2[C@H](CC(=O)N3Cc4ccccc4C[C@H]3CO)O[C@@]3(C(=O)N(Cc4ccc(N5CCC5=O)cc4)c4ccccc43)[C@@H]2C)cc1 | 0.0316 (inactive) | 0.817 | -1.95 | -3.83 (inactive) | -0.176 (inactive) | -0.0862 (inactive) |
| CCCCC(=C=CC[C@@H](O)c1ccccc1OCCO)CCO | -0.247 (inactive) | 0.357 | -1.6 | -3.19 (inactive) | 0.525 (inactive) | 0.585 (inactive) |
| COc1cc2c(cc1OC)CN(C(=O)[C@H]1[C@@H]3C(=O)O[C@@H](c4ccccc4)[C@@H](c4ccccc4)N3[C@@H](c3ccc(O)cc3)[C@]13C(=O)Nc1ccc(C#CCNC(N)=O)cc13)CC2 | -0.564 (inactive) | 0.497 | -0.599 | -1.24 (inactive) | -0.192 (inactive) | -0.245 (inactive) |
| COC(=O)[C@@]1(Cc2ccc(F)cc2)[C@H]2c3cc(C(=O)N(C)C)n(CC4CC4)c3C[C@H]2CN1C(=O)c1ccccc1 | 0.308 (inactive) | 0.524 | -1.33 | -2.84 (inactive) | -1.45 (inactive) | -1.76 (inactive) |
| C=CCOC(=O)[C@H]1[C@@H]2C(=O)O[C@@H](c3ccccc3)[C@@H](c3ccccc3)N2[C@@H](c2ccc(OCCOC(=O)[C@H]3C[C@H]4C(=O)N5CCC[C@H]5C(=O)N4[C@H]3c3ccc(O)cc3)cc2)[C@]12C(=O)Nc1ccc(I)cc12 | 2.85 (inactive) | 0.84 | -1.28 | 0.622 (inactive) | -0.187 (inactive) | 0.366 (inactive) |
| COC(=O)[C@@]1(Cc2ccc(OC)cc2)[C@H]2c3cc(C(=O)N(C)C)n(Cc4cccc5ccccc45)c3C[C@H]2CN1C(=O)c1ccccc1 | 0.237 (inactive) | 0.822 | -1.61 | -4.2 (inactive) | 0.0329 (inactive) | -0.19 (inactive) |
| COCCOC(=O)N1C(=O)[C@@]2(c3cc(C#CCCO)ccc31)[C@H](C(=O)Nc1nc3ccccc3s1)[C@H]1C(=O)O[C@H](c3ccccc3)[C@H](c3ccccc3)N1[C@@H]2c1ccc(OCCO)cc1 | 0.886 (inactive) | 0.744 | -1.12 | 0.518 (inactive) | -0.502 (inactive) | -0.558 (inactive) |
| CN1C(=O)C2C=CC(C(O)C3CC=CCC3)N(NC(=O)OC(C)(C)C)C2C1=O (configuration not stated) | 0.947 (inactive) | 0.539 | 0.849 | -2.05 (inactive) | 0.867 (inactive) | 0.509 (inactive) |
| CCOC(=O)C[C@H]1[C@H](OC(=O)Cc2ccc3c(c2)OCO3)[C@@H](NC(=O)c2ccc3ccccc3c2)c2cc(OCCCO)ccc2N1C(=O)c1ccccc1 | 0.0654 (inactive) | 0.263 | 0.168 | -2.57 (inactive) | -0.251 (inactive) | -0.629 (inactive) |
| CCOC(=O)C=Cc1cc([N+](=O)[O-])ccc1O | -0.0238 (inactive) | -0.466 | -1.14 | 0.98 (inactive) | -0.818 (inactive) | -1.46 (inactive) |
| COCCCNC(=O)C1N=C(c2ccc(OCCCO)cc2)N(c2ccccc2)O1 (configuration not stated) | 1.84 (inactive) | 0.779 | -0.572 | -2.25 (inactive) | -0.0836 (inactive) | 0.164 (inactive) |
| CN1C(=O)C2C=CC(C(O)C3CCCCC3)N(Nc3ccc([N+](=O)[O-])cc3[N+](=O)[O-])C2C1=O (configuration not stated) | 0.514 (inactive) | 0.487 | 0.501 | -2.4 (inactive) | 0.168 (inactive) | 0.377 (inactive) |
| C=CCOC(=O)[C@H]1[C@@H]2C(=O)O[C@@H](c3ccccc3)[C@@H](c3ccccc3)N2[C@@H](c2ccc(OCCOC(=O)[C@@H]3C[C@@H]4C(=O)N[C@@H](CCCC[N+](C)(C)C)C(=O)N4[C@@H]3c3ccc(O)cc3)cc2)[C@]12C(=O)Nc1ccccc12 | 0.543 (inactive) | 0.637 | 0.327 | 6.39 (inactive) | -0.75 (inactive) | -0.282 (inactive) |
| COC(=O)[C@@]1(Cc2ccc(OC)cc2)[C@H]2c3cc(C(=O)N4CCCC4)n(Cc4ccccc4)c3C[C@H]2CN1C(=O)c1ccccc1 | 0.738 (inactive) | 0.0127 | -1.5 | -3.78 (inactive) | 0.212 (inactive) | 0.07 (inactive) |
| CC(C)c1ccc(NN2C(C(O)C(c3ccccc3)c3ccccc3)C=CC3C(=O)N(c4ccccc4)C(=O)C32)cc1 (configuration not stated) | 0.234 (inactive) | 0.739 | -0.536 | -2.67 (inactive) | 0.286 (inactive) | 0.207 (inactive) |

Source: PubChem BioAssay
